Measurements published in paper PMC8769072, “Proteome‐scale mapping of binding sites in the unstructured regions of the human proteome” (Molecular Systems Biology, 2022).

Biological target: NEDD4 890-928, P46934
Sequence (P46934 890-928): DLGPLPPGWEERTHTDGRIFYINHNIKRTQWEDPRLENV

Selected by phage display, active:
MARRYDELPHYPGIVD [MEIS3, Q99687] confidence 3
DQRLPPYPYSSPSLVL [CRTC2, Q53ET0] confidence 4
ASERPPTYAELVPRVP [SH2D3A, Q9BRG2] confidence 3
EDSLPPYKLKLDLTKL [TMEM59L, Q9UK28] confidence 2
ALPEPPPPYEFSASSA [N4BP3, O15049] confidence 3
PPPQYIHPNSINVDGN [PRDM4, Q9UKN5] confidence 2
ALPPYSNAGDLYSEPV [EGR3, Q06889] confidence 2
YLSEGFGYGMPPLYPQ [NFATC4, Q14934] confidence 2
NSTPPPYERTRLSPPR [RBM14, Q96PK6] confidence 3
ASDPPPPYSDFHPNNQ [ABRAXAS2, Q15018] confidence 3
NLPVGYPPQYPPTAFQ [PLSCR1, O15162] confidence 2
SPPDYLQTVSHPEVYR [SH3D21, A4FU49] confidence 3
DLPAYTSPTNFPAVLS [ABCA2, Q9BZC7] confidence 3
LANVIAPPPPPYTPNP [PROSER1, Q86XN7] confidence 2
TSSSLAYPPPPSYPSP [EGR2, P11161] confidence 3
ATTHYHTYLPPPYPGS [RUNX2, Q13950] confidence 2
TSPIADFPAPPPYSAV [SYNPO2, Q9UMS6] confidence 4
QSNADALPPDYSVVRG [LYPD5, Q6UWN5] confidence 2
ADLPPPYSPTPQGPAQ [CYYR1, Q96J86] confidence 2
TAPPTYTETLSTAPLA [SYNPO, Q8N3V7] confidence 3
LPSYPVAPTSRASPSP [CCDC87, Q9NVE4] confidence 3
DKNDYLPLYSSSTKVK [ZNF148, Q9UQR1] confidence 2
RLSISLPSYESLTGLD [TMEM51, Q9NW97] confidence 2
LAGGPAVGGLPPYATF [OTUD7B, Q6GQQ9] confidence 2
SEGTDNGDLPSYVSAF [RINT1, Q6NUQ1] confidence 2
TAPPPYSPSPNPYQTA [FAM168A, Q92567] confidence 3
FLPPYPPQEANRSITS [VPS37A, Q8NEZ2] confidence 3
GSPPSYSEALLDQRPA [LDLRAD3, Q86YD5] confidence 3

Biological target: MAP1LC3B 2-119, Q9GZQ8

Selected by phage display, active:
EDGYTQLHFDSQSNTR [CLEC7A, Q9BXN2] confidence 2
KPIKENIEESYVHLDI [FRYL, O94915] confidence 3
HVRDAIRSYTEDWAIV [DOCK7, Q96N67] confidence 2
EYEIIETIGNGAYGVV [MAPK7, Q13164] confidence 2
DIGGFTLLDGKLVLLG [RASAL3, Q86YV0] confidence 4
QAVTHDNEWEMLSPQP [PRUNE2, Q8WUY3] confidence 4
DSWEIIEGLKIGQTNV [OSBPL6, Q9BZF3] confidence 3
QEEWALLDPSQKNLYR [ZNF878, C9JN71] confidence 2
HDEAWMVLKQVHDTNM [SV2A, Q7L0J3] confidence 3
PPAPLAHSDDYVHISL [TSC1, Q92574] confidence 2
MAMSNGNNDFVVLSNS [DISP1, Q96F81] confidence 2
PHSHDWVWLGNEVELL [TMEM132B, Q14DG7] confidence 2
EPWAQLEASDIHTAAA [WDR90, Q96KV7] confidence 4
AGHQLGLEADGHWGLL [ZNF469, Q96JG9] confidence 3
EPGWVVLDQPDAAAHL confidence 4
VDNRESSENWEIIRED confidence 2

Biological target: MAP1LC3A 2-121, Q9H492

Selected by phage display, active:
SLEPPSPFELLEPPTS [MAP1S, Q66K74] confidence 3
VPAFEVLEISPQEVSS [MS4A2, Q01362] confidence 2
LEAEVDFTVIGDYHGS [EPB41L1, Q9H4G0] confidence 2
WEVVTSAIPRGAWHGA [ZNF419, Q96HQ0] confidence 2
APELWTELTGLAASSE [KIFC2, Q96AC6] confidence 3
HLGEWGHLDPAEENLK [ZSCAN18, Q8TBC5] confidence 2
LPEGFQLLQIDAEGEA [TRMT10B, Q6PF06] confidence 2
DAGLGFVDLTDLTDHQ [PEG3, Q9GZU2] confidence 3
DLNSQDRVDHEEWEMV [STBD1, O95210] confidence 4
WTDLASIFGSNKDLMG [NLRP2, Q9NX02] confidence 3
GNSGFQLLDLVHEEGE [SLC7A6OS, Q96CW6] confidence 2
AEESFTTLNVDIRNHQ [USP9X, Q93008] confidence 2
EPWAQLEASDIHTAAA [WDR90, Q96KV7] confidence 3
ASPQGEWTILELETQH [KIAA1107, Q9UPP5] confidence 3
DSWGIIAEPRQSAFSN [IRS4, O14654] confidence 4
LNVSSREEAFTDLSLA [USP35, Q9P2H5] confidence 3
VPFTELVVQSITPHQS [BMP2K, Q9NSY1] confidence 3
AVQVPESFEHLPPLPE [ATF7IP2, Q5U623] confidence 4

Biological target: YAP1 169-207, P46937
Sequence (P46937 169-207): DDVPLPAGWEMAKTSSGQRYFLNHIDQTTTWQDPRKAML

Selected by phage display, active:
DQRLPPYPYSSPSLVL [CRTC2, Q53ET0] confidence 3
EDSLPPYKLKLDLTKL [TMEM59L, Q9UK28] confidence 4
ADLPPPYSPTPQGPAQ [CYYR1, Q96J86] confidence 3
